Over roughly 25,000 sequences, “ln(normalized median fluorescence intensity)” has its median near 7.1; the highest 2% begin near 10. The sample as a whole holds a higher share of the highest values than the screen did.
The sequences below were run on PfSIP2 AP2 domain 1 (GST-tagged) (assay: gcPBM binding intensity (ln(normalized median fluorescence intensity)); higher = stronger DNA binding).
In short: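 Probes on an Agilent 4 × 180k array were primer-extended, double-stranded and 36 bp long, taken from intergenic genomic regions, with negative controls added. GST-tagged P. falciparum DNA-binding domains from E. coli, about 25 μg on average, were applied to the array for 1 h in 1× PBS containing 1% milk, 0.2 mg/ml BSA, 0.5% salmon testes DNA and 0.03% Triton X-100. Binding intensity, obtained after Alexa488 anti-GST antibody detection and a 488 nm scan, is the highest Masliner-normalised natural-log median intensity across replicate spots of either probe orientation.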

| Sequence | gcPBM binding intensity (ln) |
| --- | --- |
| AAAAAAAAGTTGTAAGTGCATGTATATAATAATATT | 8.08 |
| GGAAAAATATAATATGCATGTTATTATTTTTTTATA [TGCATGCA_site836] | 6.77 |
| TGTATAAAAAACTAATGTACAAATGACAAGATATCT [XGTACX_site4600] | 6.9 |
| AATCATATTAGTATGGTGCAACATATATAAATATAT | 10.8 |
| TAATGGATTATACGTGCACACATATATACAAATAAA [CACACA_site8116] | 10.5 |
| TAATAAGTACCTTTTGCATGTGGCACGCTTTTTTTT [TGCATGCA_site573] | 6.75 |
| ATTATATACATATATGCACACAAAAAAATATATATT [CACACA_site8508] | 7.28 |
| ATATTTCATTTTTGTACACACAACGTTGGAGGGTTT [CACACA_site3043] | 7.18 |
| CACCCTTTACACAAGGTGCATACTTTATTATATTTT [GTGCAC_site9778] | 10.6 |
| TATATGTATGTTTGTGTGCACACATAAATATTATAT | 8.48 |
| AAAAAATAAATAAATACACACACACTAATATATATA [CACACA_site8488] | 7.67 |
| AAATATAATATATGCACACATACATACAGATATATA [CACACA_site4235] | 7.09 |
| AAATTGAGACAACAGGTGCATATAAATATACAGTGT [GTGCAC_site9634] | 10.6 |
| ACTAATAATTTGTCGGTGCATAAAATTATTTTTATT [GTGCAC_site9840] | 10.7 |
| TTTATTTTTATTTTTGTGCACGGGATTAAATAAAAG [GTGCAC_site9842] | 10.5 |
| AATACAATTTTTAACACACACACAATAATACAGATA [CACACA_site4823] | 7.17 |
| TTCGTATATTATTAATGTACATTATAAAATCAATAT [XGTACX_site5751] | 7.08 |
| TATTAAAAATGTTAAGTGCAAAAATAAAAATTGTGG [GTGCAC_site9854] | 7.71 |
| TTATATTTATATTTATGTACATATTTTGTGTGAAAA [XGTACX_site2367] | 7.27 |
| ATATGTATAAATATAAATATATATATATATATATAT [CACACA_negctrl_site705] | 9.63 |
| AATTAAAAAATTATCACACATATATATATATATATA [CACACA_site5789] | 9.53 |
| AATAGTCGGGTGCATACACACCTTAAATATAATATA [CACACA_site8271] | 11.3 |
| CAATTATTGTAATGCATGCACTGAATATAAAAAGAA | 9.18 |
| ATTTCTTTTGTTATAGTGCATAATATTTATGTACGT | 8.59 |

| Sequence | gcPBM binding intensity (ln) |
| --- | --- |
| AAAAAAAATATGAAAACACACATATATAAATAAATA [CACACA_site113] | 6.89 |
| TATAATAATATAATGGTGCATGTATATAACCATATA | 10.7 |
| TGCCCTTTGGTTATAACACACATGCACCCGTAAATA [CACACA_site3842] | 11.9 |
| TTTAGTGAGTTTGTTGTGCACTGAAAAAATTACAAT | 10.5 |
| AAAAAAATTAATAATGTGCACTTTTTAGTATTTTTA [GTGCAC_site9744] | 10.3 |
| TAATTACACTTTAAAAGTACATATATAATAACATTA [XGTACX_site379] | 7.04 |
| CCTATATAATATATTTGTACTTAATAATTAAAGTGT [XGTACX_site5151] | 7.16 |
| TATATTACAAAAAGTACACACATAAATAAATACATA [CACACA_site975] | 7.17 |
| TCATAATGAAAACAAGCACACATACATAAAATAAAA [CACACA_site9069] | 7.01 |
| ACATATGAATATAATACACACTTGTATTATTAATAT [CACACA_site8546] | 6.85 |
| AAAAAAAAAAAAAGCACACATATAAATATGAATAAA [CACACA_site1393] | 7.18 |
| ACCTTTAATATATACACACACATAAAAAAAATATAT [CACACA_site1843] | 7.83 |
| AATCATTTATTGATGGTGCAATATACCATCTAATGA [GTGCAC_site9440] | 9.44 |
| TCATATTTCCATAGGAGTACATAAAAAAAATAATAT [XGTACX_site7601] | 7.06 |
| TTCTTTTTTTTTAAAACAAACAAACAAACAAACAAA [CACACA_negctrl_site832] | 7.06 |
| ATAAAACGTACAATGGTGCATATAAATAATATATAT [GTGCAC_site9960] | 10.8 |
| GAAAAAAAAAAAAATACACACAAATTGGTATATAAC [CACACA_site6315] | 6.75 |
| ATGAACTAAACTAATCGTACAATAAGTTTTATTATA [XGTACX_site4891] | 6.84 |
| ATATATAAATAAATAGTGCATTTTAATATTTAACGT | 9.27 |
| TTTATATAATTTTTTTGTACATATATATGAATACAT [XGTACX_site2316] | 7.11 |
| ACAAAATTTACAAAATGTACAAAATATACAAAATAT [XGTACX_site6465] | 6.99 |
| ATATATAAATATAGCATACACACAAAAAAATAAAAT [CACACA_site2332] | 7.11 |
| GAAATAATTTCATATACACACATATACATACATACA [CACACA_site1358] | 7.5 |
| CATATATAAATATATACACACATATATATATATATA [CACACA_site1365] | 9.43 |

| Sequence | gcPBM binding intensity (ln) |
| --- | --- |
| TTTGATTTTAATGTGTGTACACATTTATTTATATAA [XGTACX_site4806] | 7.74 |
| CCCCATATAATGAACACACACACTCCTCATAATTAA [CACACA_site628] | 7.15 |
| TTCTATGCATTTATAGTGCATGTAAAATATAAGATA [GTGCAC_site9466] | 10.9 |
| TTTTTTTTTTTTGAGGTGCATATATCAGATCAATAT | 10.6 |
| CCTTTTTCTAATGGATGTACTTATTATATACATTAT [XGTACX_site281] | 7.14 |
| AAATAACAAAAGAAGGTGCTCATAAAAATTCATACA [GTGCAC_site9864] | 8.23 |
| ATTTATTTCTTGTTAGTGCACTTTCTTTGGTAAAAT | 11.1 |
| TATAATGTATGTAGTGCACACCTCTATAATATATTA [CACACA_site8560] | 10.3 |
| TTATTAAATTCATAAGTGCATTTATGATTAATTTTT [GTGCAC_site9749] | 9.08 |
| ATATGAAGTTATATAGTGCACATGTACAACCAAATC [GTGCAC_site9974] | 10.4 |
| ATATTCTTGTTTAATACACACTGTAGTATTATATAT [CACACA_site4400] | 7.17 |
| TTTCTATATAGATTTGCACACATAAAAATGCTTATA [CACACA_site2390] | 7.18 |
| AAAATTTCAATAAATACACACATATATATATATATT [CACACA_site1685] | 7.07 |
| TGTGTATATATGCTGGTGCAACTTTAAAAAATAATC | 10.1 |
| ATATTACTAATTAATGGTACACGTTATAATAAACTA [XGTACX_site7051] | 7.12 |
| AGTAGGCATATTGGTTGTACAAAAAAATTATGCACC [XGTACX_site8925] | 10.3 |
| AAATAGTTGTTATGGGTGCAAACCACATATATATAA [GTGCAC_site9428] | 11 |
| TTTTAAAAAACAAACACACACGTAGAAAAAAAAAAA [CACACA_site4608] | 6.99 |
| TTATCAATAAAATGCACACACTGTAATATTATTAAA [CACACA_site6055] | 7.18 |
| TATAATAATATTATAGTGCATATTATTTATATATAA [GTGCAC_site9820] | 8.67 |
| TATTTTCTCGTTTGCATGCACCTTATTTTATGTGGT [GTGCAC_site9470] | 10.8 |
| TTTTTTTTTTTTTTGGTGCACATAGAAATTCTAAAA [GTGCAC_site9809] | 11.3 |
| TACAAAAAAGAAGATATTCAAACAAAAACAAAAAAA [CACACA_negctrl_site1126] | 6.8 |
| AAAAATATAATATAATGTACACAAAAAAAAAAAAAT [XGTACX_site4914] | 7.13 |

| Sequence | gcPBM binding intensity (ln) |
| --- | --- |
| ATATGTTTTGTTTACGTGCACTGCTTTGTTTATATA [GTGCAC_site9622] | 9.56 |
| TATATTTCTTCTATAACATGCAGATATATGAAAATA [TGCATGCA_site971] | 7.11 |
| TATTTCAAAATATGGGTGCAGTTCTTCATGATATAT [GTGCAC_site9658] | 10.7 |
| TGTATATGTGAAGCAAGGGATGCGGCAGACATAACA [CACACA_negctrl_site1339] | 7.07 |
| TATATACTCAGACATACACACAAATAAAAAAACACC [CACACA_site5820] | 8.07 |
| AAAAGTAACAAAGCTACACACATTTAAATAAACATA [CACACA_site1421] | 6.94 |
| ATATATATATTTTATGCATGTTCATTTTCTATATTT [TGCATGCA_site442] | 8.1 |
| ATATTTTTCAAACATCGTACATTATGAGTTAAAATT [XGTACX_site584] | 7.02 |
| TATTCAAAAATATAAACAATGAAACAGTATAATATG [CACACA_negctrl_site1482] | 7.09 |
| AAAATACACGATAGTTGTACATTAAATGTATACAAT [XGTACX_site360] | 6.91 |
| TATAAATATACAAAGGTGCATAAAAAGTTATGTTTT [GTGCAC_site9832] | 10.4 |
| ATACTATTTAAATGGGTGCTAAAAATAACAAAAATT | 8.88 |
| ATAATATTCGAGTGTGCACACAAACATACATATATA [CACACA_site3396] | 8.79 |
| ATATATATATTTATATTTATATGTAAATATCAACGT [TGCATGCA_negctrl_site32] | 8.59 |
| AAAAATTTAATTATTTGTACATAAAATACATTTCTG [XGTACX_site791] | 6.81 |
| AAGAAAATATATTCACATGAAGAATTAAAATAAAAC [TGCATGCA_negctrl_site119] | 7.14 |
| TAATTATAATAATAACGTACATATATAAAATGGTGA [XGTACX_site8434] | 7.21 |
| CCATATTTCATTAATGAACACACAAAGAGGTATATA [CACACA_site8431] | 7.11 |
| AGGTTTTCTTAAATAGTGCATTATAACAAAAATAAA | 9.66 |
| CATACAATAAATATGGTGCATTTTATGTAACCGTTT [GTGCAC_site9420] | 10.4 |
| TAATGTTGAGAATTTTGTACATATAGATCAATTTAT [XGTACX_site5426] | 6.84 |

— the supplement of paper PMC11417369
